Data published in PubChem BioAssay (EPA / NIEHS).
Records with an inconclusive call do not appear. Activity calls are given as the source filed them. Rule for the calls, unless noted: active = hit-call score of the fitted dose curve at least 0.9, where 1 is the maximum; inactive = score below 0.9.

Test: CCTE_Shafer_MEA_acute_LDH: CCTE's Lactate Dehydrogenase Assay for Cytotoxicity in the Neural Acute Assay, Shafer Lab (AID 2284086; active = hit-call score of the fitted dose curve at least 0.9, where 1 is the maximum;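 note: active means LDH release rises above DMSO vehicle level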)
Conditions: not given
Procedure, shortened: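 LDH absorbance at 490 nm in medium taken right after 40-min compound exposure; rat primary cortical neuron networks on MEA plates, days post-plating 13 or 15. Increase over DMSO baseline scored as cytotoxicity.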
With `CC(=O)N1CCN(c2ccc(OC[C@H]3CO[C@](Cn4ccnc4)(c4ccc(Cl)cc4Cl)O3)cc2)CC1` the outcome was “inactive”. In the case of `CN(C)c1ccc(C(=C2C=CC(=[N+](C)C)C=C2)c2ccc(N(C)C)cc2)cc1`, the AC50 is reported as 7.76 µM (active). In the case of `Clc1ccccc1C(c1ccccc1)(c1ccccc1)n1ccnc1`, the outcome is reported as “inactive”. In the case of `c1ccc2n[nH]nc2c1`, the outcome is reported as “inactive”. In the case of `NC(=O)c1nc(-c2cccc(-c3cc(F)ccc3OCC(F)(F)C(F)(F)F)c2)n[nH]1`, the outcome is reported as “inactive”. In the case of `CC1=CC(=O)/C(=C(/C)O)C(=O)O1`, the outcome is reported as “inactive”. In the case of `COc1cccc([C@H](O)C2CCN(CCc3ccc(F)cc3)CC2)c1OC`, the outcome is reported as “inactive”. With `OC12N=C(c3ccccc3)SC1Cc1cc(Cl)ccc12` (centres undefined) the outcome was “inactive”.

Test: CCTE_Shafer_MEA_dev_mutual_information_norm: CCTE's Neural Network Formation Assay for Mutual Information Normalization, Shafer Lab (AID 2284091);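 for AC50: mutual information between electrodes summarised as area under curve across four recording days; potency is for a decrease in mutual information relative to DMSO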
Conditions: not given
Procedure, shortened: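 Neurons from rat cortex were seeded at 1.5 x 10^5 cells/well onto PEI-coated MEAs in a laminin drop, then exposed to compound from day 0 for twelve days. Network recordings on four days gave mutual information, summarised by AUC relative to DMSO.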
For `O=C1O[C@H]([C@@H](O)CO)C(O)=C1O`, the outcome was “inactive”. In the case of `c1ccc2ccccc2c1`, the outcome is reported as “inactive”. For `CC(C)(c1cc(Br)c(O)c(Br)c1)c1cc(Br)c(O)c(Br)c1`, the outcome was “inactive”. With `Oc1ccccc1` the outcome was “inactive”. With `Clc1ccccc1C(c1ccccc1)(c1ccccc1)n1ccnc1` the outcome was “inactive”. For `CC/C(=C(/CC)c1ccc(O)cc1)c1ccc(O)cc1`, the AC50 was 0.864 µM (active). With `CN1C(=O)CC[C@H]1c1cccnc1` the outcome was “inactive”.

Test: CCTE_Shafer_MEA_dev_correlation_coefficient_mean: CCTE's Neural Network Formation Assay for Mean Correlation Coefficient, Shafer Lab (AID 2284093);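 for AC50: well mean pairwise spike train correlation integrated as AUC over recording days 5 to 12; potency fitted for loss of correlation relative to DMSO vehicle wells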
Conditions: not given
Procedure, shortened: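 Rat cortical cultures, 1.5 x 10^5 cells/well, dosed from day 0 for 12 days. Spontaneous spikes recorded DIV 5/7/9/12; electrode-pair correlation coefficients averaged, AUC taken. Fit in loss direction vs DMSO.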
In the case of `O=C1O[C@H]([C@@H](O)CO)C(O)=C1O`, the outcome is reported as “inactive”. For `c1ccc2ccccc2c1`, the outcome was “inactive”. With `CC(C)(c1cc(Br)c(O)c(Br)c1)c1cc(Br)c(O)c(Br)c1` the outcome was “inactive”. In the case of `Oc1ccccc1`, the outcome is reported as “inactive”. For `Clc1ccccc1C(c1ccccc1)(c1ccccc1)n1ccnc1`, the outcome was “inactive”. In the case of `CC/C(=C(/CC)c1ccc(O)cc1)c1ccc(O)cc1`, the AC50 is reported as 5.98 µM (active). With `CN1C(=O)CC[C@H]1c1cccnc1` the outcome was “inactive”.

Test: CCTE_Mundy_HCI_Cortical_Synap_Neur_Matur_NeuriteSpotCountPerNeuriteLength: CCTE's Synaptogenesis and Neurite Maturation Assay in rat cortical cells for Neurite Spot Count per Neurite Length, Mundy Lab (AID 2284210)
Conditions: not given
Procedure, shortened: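 Read-out: synaptophysin puncta counted along MAP2-stained neurites, normalised to neurite length, by automated high-content imaging. Rat cortical cells; AraC DIV 5; chemical dosing DIV 7; termination DIV 12. DMSO baseline.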
With `O=C1O[C@H]([C@@H](O)CO)C(O)=C1O` the outcome was “inactive”. In the case of `Oc1ccccc1`, the outcome is reported as “inactive”. In the case of `CC/C(=C(/CC)c1ccc(O)cc1)c1ccc(O)cc1`, the outcome is reported as “inactive”. For `CN1C(=O)CC[C@H]1c1cccnc1`, the outcome was “inactive”.

Test: CCTE_Mundy_HCI_Cortical_Synap_Neur_Matur_BPCount: CCTE's Synaptogenesis and Neurite Maturation Assay in rat cortical cells for Branch Point Count, Mundy Lab (AID 2284211)
Conditions: not given
Procedure, shortened: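 In this multiplexed morphology assay, cortical cells from rat receive chemicals at DIV 7 and are fixed at DIV 12, then immunostained and imaged; branch points are counted, with DMSO as baseline.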
In the case of `O=C1O[C@H]([C@@H](O)CO)C(O)=C1O`, the outcome is reported as “inactive”. For `Oc1ccccc1`, the outcome was “inactive”. With `CC/C(=C(/CC)c1ccc(O)cc1)c1ccc(O)cc1` the AC50 was 8.64 µM (active). In the case of `CN1C(=O)CC[C@H]1c1cccnc1`, the outcome is reported as “inactive”.

Test: CCTE_Mundy_HCI_Cortical_NOG_NeuriteCount: CCTE's Neurite Outgrowth Assay in rat cortical cells for Neurite Count, Mundy Lab (AID 2284212);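 note: cells fixed about two days after chemical exposure began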
Conditions: not given
Procedure, shortened: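 Rat cortical primary cells; compound added 2 h post-plating, 1/10 dilution of working solution. Anti-betaIII-tubulin/AF488 ICC; ArrayScan neurite count vs DMSO.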
With `O=C1O[C@H]([C@@H](O)CO)C(O)=C1O` the outcome was “inactive”. With `Oc1ccccc1` the outcome was “inactive”. For `CC/C(=C(/CC)c1ccc(O)cc1)c1ccc(O)cc1`, the AC50 was 22.6 µM (active). In the case of `CN1C(=O)CC[C@H]1c1cccnc1`, the outcome is reported as “inactive”.

Test: CCTE_Mundy_HCI_Cortical_NOG_NeuriteLength: CCTE's Neurite Outgrowth Assay in rat cortical cells for Neurite Length, Mundy Lab (AID 2284213);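 for AC50: neurites imaged about 48 to 50 h after chemical exposure began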
Conditions: not given
Procedure, shortened: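 First, rat primary cortical cells were plated and, 2 h later, given test chemical as a 1/10 dilution. Finally, βIII-tubulin immunostaining enabled automated imaging of neurite length.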
In the case of `O=C1O[C@H]([C@@H](O)CO)C(O)=C1O`, the outcome is reported as “inactive”. With `Oc1ccccc1` the outcome was “inactive”. In the case of `CC/C(=C(/CC)c1ccc(O)cc1)c1ccc(O)cc1`, the AC50 is reported as 23.7 µM (active). In the case of `CN1C(=O)CC[C@H]1c1cccnc1`, the outcome is reported as “inactive”.

Test: CCTE_Mundy_HCI_Cortical_Synap_Neur_Matur_NeuriteLength: CCTE's Synaptogenesis and Neurite Maturation Assay in rat cortical cells for Neurite Length, Mundy Lab (AID 2284214)
Conditions: not given
Procedure, shortened: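 Read-out: high-content imaging of MAP2-labelled neurites, with synaptophysin and Hoechst co-stain, in rat cortical cultures fixed at DIV 12. Activity fitted in positive direction relative to DMSO baseline.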
In the case of `O=C1O[C@H]([C@@H](O)CO)C(O)=C1O`, the outcome is reported as “inactive”. With `Oc1ccccc1` the outcome was “inactive”. In the case of `CC/C(=C(/CC)c1ccc(O)cc1)c1ccc(O)cc1`, the AC50 is reported as 9.46 µM (active). With `CN1C(=O)CC[C@H]1c1cccnc1` the outcome was “inactive”.

Test: CCTE_Mundy_HCI_Cortical_Synap_Neur_Matur_NeuriteSpotCountPerNeuron: CCTE's Synaptogenesis and Neurite Maturation Assay in rat cortical cells for Neurite Spot Count per Neuron Count, Mundy Lab (AID 2284215)
Conditions: not given
Procedure, shortened: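 Rat primary cortical cells received AraC at DIV 5, then chemicals with a media change at DIV 7, and were fixed at DIV 12. Synaptophysin puncta on MAP2-stained neurites per neuron were counted by high-content imaging, fitted relative to DMSO.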
With `O=C1O[C@H]([C@@H](O)CO)C(O)=C1O` the outcome was “inactive”. For `Oc1ccccc1`, the outcome was “inactive”. With `CC/C(=C(/CC)c1ccc(O)cc1)c1ccc(O)cc1` the AC50 was 14.3 µM (active). For `CN1C(=O)CC[C@H]1c1cccnc1`, the outcome was “inactive”.

Test: TAMU_PeakParms_SingleDonor1434_Chronotropy: Texas A&M University (TAMU) 1.5-hr Human Induced Pluripotent Stem Cell (iPSC)-derived Cardiomyocytes Calcium (Ca+2) Flux Assay for Cardiotoxicity: Chronotropy (changes in peak frequency) (AID 2284217)
Conditions: actives raise or lower the signal
Procedure, shortened: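 iPSC-CMs, donor 1434; 4 conc (0.2–100 uM), 0.5% v/v DMSO, 90 min, 37C/5% CO2; Ca2+ flux fluorescence → peak.freq.avg; peak.freq.avg = 0 dropped; bidirectional fit vs DMSO; EC05 POD.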
For `O=C1O[C@H]([C@@H](O)CO)C(O)=C1O`, the outcome was “inactive”. With `c1ccc2ccccc2c1` the AC50 was 9.92 µM (active). With `CC(C)(c1cc(Br)c(O)c(Br)c1)c1cc(Br)c(O)c(Br)c1` the outcome was “inactive”. With `CN(C)c1ccc(C(=C2C=CC(=[N+](C)C)C=C2)c2ccc(N(C)C)cc2)cc1` the outcome was “inactive”. In the case of `CC/C(=C(/CC)c1ccc(O)cc1)c1ccc(O)cc1`, the outcome is reported as “inactive”. With `CCCOC(=O)c1cc(O)c(O)c(O)c1` the AC50 was 50 µM (active).

Test: CCTE_Mundy_HCI_Cortical_Synap_Neur_Matur_SynapseCount: CCTE's Synaptogenesis and Neurite Maturation Assay in rat cortical cells for Synapse Count, Mundy Lab (AID 2284218)
Conditions: not given
Procedure, shortened: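 Read-out: synapse number per neuron, automated high-content imaging of fixed cells immunostained for MAP2 and synaptophysin plus Hoechst nuclei. Rat primary cortical cultures, AraC at DIV 5, chemical dosing DIV 7–12. Positive-direction fit relative to DMSO.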
With `O=C1O[C@H]([C@@H](O)CO)C(O)=C1O` the outcome was “inactive”. For `Oc1ccccc1`, the outcome was “inactive”. In the case of `CC/C(=C(/CC)c1ccc(O)cc1)c1ccc(O)cc1`, the AC50 is reported as 15.4 µM (active). In the case of `CN1C(=O)CC[C@H]1c1cccnc1`, the outcome is reported as “inactive”.

Test: CCTE_Mundy_HCI_hN2_NOG_NeuriteCount: CCTE's Neurite Outgrowth Assay in human hN2 cells for Neurite Count, Mundy Lab (AID 2284219; active = hit-call score of the fitted dose curve at least 0.9, where 1 is the maximum)
Conditions: not given
Procedure, shortened: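 In this morphology assay, hNP1-derived neurons received test chemical 2 h post-plating and were fixed two days later in warm paraformaldehyde/sucrose containing Hoechst 33342. Neurites, labelled by rabbit anti-βIII-tubulin (1:800) and Alexa Fluor-488 (1:500), were counted automatically.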
For `Oc1ccccc1`, the outcome was “inactive”. With `CC/C(=C(/CC)c1ccc(O)cc1)c1ccc(O)cc1` the AC50 was 9.12 µM (active). In the case of `CN1C(=O)CC[C@H]1c1cccnc1`, the outcome is reported as “inactive”.

Test: CCTE_Mundy_HCI_hN2_NOG_NeuriteLength: CCTE's Neurite Outgrowth Assay in human hN2 cells for Neurite Length, Mundy Lab (AID 2284220; active = hit-call score of the fitted dose curve at least 0.9, where 1 is the maximum)
Conditions: not given
Procedure, shortened: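 Read-out is neurite length from high-content imaging of βIII-tubulin/Alexa Fluor-488-labelled neurons, referenced to DMSO controls.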
In the case of `Oc1ccccc1`, the outcome is reported as “inactive”. In the case of `CC/C(=C(/CC)c1ccc(O)cc1)c1ccc(O)cc1`, the AC50 is reported as 7.97 µM (active). In the case of `CN1C(=O)CC[C@H]1c1cccnc1`, the outcome is reported as “inactive”.

Test: CCTE_Mundy_HCI_hN2_NOG_NeuronCount: CCTE's Neurite Outgrowth Assay in human hN2 cells for Neuron Count, Mundy Lab (AID 2284221; active = hit-call score of the fitted dose curve at least 0.9, where 1 is the maximum)
Conditions: not given
Procedure, shortened: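 Read-out is the number of betaIII-tubulin-positive neurons imaged by automated high-content analysis, with DMSO as negative control.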
In the case of `Oc1ccccc1`, the outcome is reported as “inactive”. For `CC/C(=C(/CC)c1ccc(O)cc1)c1ccc(O)cc1`, the AC50 was 3.72 µM (active). In the case of `CN1C(=O)CC[C@H]1c1cccnc1`, the outcome is reported as “inactive”.

Test: CCTE_Mundy_HCI_Cortical_Synap_Neur_Matur_NeuriteCount: CCTE's Synaptogenesis and Neurite Maturation Assay in rat cortical cells for Neurite Count, Mundy Lab (AID 2284222);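 note: exposure from day 7 to day 12 in vitro with readout at day 12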
Conditions: not given
Procedure, shortened: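 Primary rat cortical cells were plated, treated with AraC at DIV 5, then exposed to chemicals from DIV 7 through DIV 12. After fixation and immunostaining for MAP2 and synaptophysin, imaging quantified neurites, with DMSO as the negative control.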
In the case of `O=C1O[C@H]([C@@H](O)CO)C(O)=C1O`, the outcome is reported as “inactive”. With `Oc1ccccc1` the outcome was “inactive”. With `CC/C(=C(/CC)c1ccc(O)cc1)c1ccc(O)cc1` the outcome was “inactive”. In the case of `CN1C(=O)CC[C@H]1c1cccnc1`, the outcome is reported as “inactive”.
